Hit rate of the full screen: of about 6,900 compounds, fewer than 10 were called active. Calls follow the shape of the dose curve; as a rule, active = well fitted curve in the direction sought with a large enough effect; inconclusive = small, poorly fitted or top-dose-only effect, or another doubt; inactive = no such curve, though single readings can be large or run the other way. A selection follows.
target: Metallo-beta-lactamase type 2 (Klebsiella pneumoniae) (UniProt C7C422); experiment: qHTS to identify inhibitors of the New Delhi Metallo-beta-lactamase (NDM): primary screen against the NCATS Gemini Collection; conditions: NDM-1 enzyme, meropenem hydrolysis, absorbance 300 nm; series mostly up to 38.4 µM; activity % (negative = inhibition): at the top concentration; also: % of control where 0% means no effect
From the text: Assay Submitter (PI): James Inglese Ph.D., Patricia Dranchak Ph.D., Mahesh Aitha Ph.D. Assay Development and Screening Technology Laboratory (ADST) National Center for Advancing Translational Sciences (NCATS), Rockville, MD National Institute of Health (NIH), Bethesda, Maryland The metallo-beta-lactamases (MBL) are a main antibiotic resistance mechanism evolved by bacteria. There is an urgent clinical need for MBL inhibitors to mitigate this growing threat. To support a machine-based learning study, qHTS has been used to experimentally test inhibitors identified by prediction tools.
PROTOCOL TABLE (as described by Inglese et al., 2007) SEQUENCE No. (e.g., 1, 2, 3, etc.); […] (e.g., enzyme, Incubation, Reagent, etc.); VALUE; DESCRIPTION 1; NDM-1; 4 uL of 3 nM enzyme [2 nM final] in 50 mM HEPES (pH 7.0), 1 uM […], 0.01% Tween20; Use BioRaptr to dispense into Aurora black, clear bottom low base 1536-well plates 2; Compounds; 23 nL; Use Pin Tool (Wako) to transfer DMSO control and library compounds in DMSO 3; Incubate; >30 min 4; Reagent; 2 uL of 150 uM meropenem [50 uM final] 5; Incubate; 30 min. 6; Detector; Absorbance at 300 nm (bandwidth = 5 nm, 25 flashes/well) on Tecan Infinity NOTES (numbers refer to sequence above) 1; Column 1 of each plate received assay buffer without enzyme and columns 2-48 received enzyme for a final assay concentration of 2 nM. 2; Control plate contained DMSO in columns 1, 2, 3, and 4. 3; Compound interaction with enzyme. 4; Meropenem substrate was prepared in the same assay buffer as step 1 for a final assay concentration of 50 uM and added to all wells across the assay plates. 5; Substrate interaction with enzyme, plateau phase of kinetics. 6; Default reader settings were applied for absorbance read at 300 nm, bandwidth = 5 nm, 25 flashes/well. References: Inglese J, Shamu CE, Guy RK. 2007. Reporting data from high-throughput screening of small-molecule libraries. Nat Chem Biol. doi:10.1038/nchembio0807-438 Yasgar A, Shinn P, Jadhav A, Auld D, Michael S, Zheng W, Austin CP, Inglese J, Simeonov A. 2008. Compound Management for Quantitative High-Throughput Screening. J Lab Autom 13:79 - 89. doi:10.1016/j.jala.2007.12.004

Chain of Metallo-beta-lactamase type 2 (Klebsiella pneumoniae) (C7C422 whole entry, looked up): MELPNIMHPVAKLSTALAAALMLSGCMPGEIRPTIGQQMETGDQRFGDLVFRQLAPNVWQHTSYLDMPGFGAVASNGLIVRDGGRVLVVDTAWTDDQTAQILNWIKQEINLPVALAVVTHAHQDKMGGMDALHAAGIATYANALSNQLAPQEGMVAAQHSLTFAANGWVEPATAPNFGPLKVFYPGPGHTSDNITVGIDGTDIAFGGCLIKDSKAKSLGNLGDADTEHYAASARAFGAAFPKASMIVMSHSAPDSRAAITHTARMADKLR

Activity % (negative = inhibition), inactive:
CN1C(=O)[C@H]2CN(Cc3cn[nH]c3-c3cccs3)C[C@H]2C1=O 1.58%
CCOCCn1c(=O)[nH]c2cc(C(=O)NCCn3cnnc3)ccc21 3.21%
Cn1cnnc1-c1nn(C)c2c1CNCC2 3.66%
COc1ccc(-c2nc(N3CCOCC3)cc3c2CN(Cc2ccccc2)C3=O)cn1 2.36% [at 57.5 µM]
O=C(c1ccc(Cl)cc1)N1CCN(Cc2ccccc2-c2cccnc2)CC1 11.2%
CCOCCn1nc(C)cc1C(=O)N[C@H]1[C@H]2CCO[C@H]2[C@@H]1N(C)C -0.113%
CCn1c(CO)nnc1C1CC(NC(=O)c2[nH]c3ccc(OC)cc3c2C)C1 (centres undefined) 13.2%
O=C(NCCCc1ccccc1F)[C@@]12CNC[C@@H]1CN(Cc1ccccc1)C2 2.98%
CCCNc1ccc2nncn2n1 -0.753%
COc1cc(OC)cc(-c2onc(C)c2C(=O)NCc2ccccc2C)c1 0.744%
CS(=O)(=O)NC[C@H]1Cn2ccnc2CO1 -0.563% [at 77.1 µM]
Cc1noc(C)c1[S+](=O)([O-])N1CCc2nc(-c3ccccc3)nc(-c3ccc(Cl)cc3)c2C1 6.08%
Cc1ccc2nc(C(NC(=O)C3CCN(CC(N)=O)CC3)C(C)C)[nH]c2c1 (centres undefined) -0.481%
COc1cc2c(cc1NS(C)(=O)=O)C(c1cccc3c1OCO3)CC(=O)N2 (centres undefined) 0.737%
Cn1cc(-c2ccc3c(n2)CN(Cc2ccc(F)cc2)C(=O)CO3)cn1 8.04% [at 57.5 µM]
Cc1nn(-c2ccccc2)c(C)c1Cc1nc(C(C)C)no1 10.3%
Cn1cncc1C(=O)N1CCC2(CC1)CNC(C(=O)O)C2 (centres undefined) 43.9%
COc1cccc(N2CCN(C(=O)c3noc(-c4ccc(C)cc4)n3)CC2)c1 4.04%
CCc1c(C)nn(CCNC(=O)c2cc(S(N)(=O)=O)ccc2F)c1C -0.662%
COc1cc(F)ccc1-c1nc(-c2c(C)noc2C)cc2cc(C)oc12 27.1% [at 57.5 µM]
COCCCN(CCC(=O)NCc1ccc2c(c1)OCO2)C(=O)c1cc(C)oc1C -9.84%
Cc1cnc(CCNS(=O)(=O)c2cccc(F)c2)n1C(C)C 0.39%
Cc1cccnc1NCCNC(=O)c1ccc(S(N)(=O)=O)cc1 13%
CCCN1CCC2(CCN([S+](=O)([O-])c3cccs3)CC2)Oc2ccccc21 -2.6%
Cc1ccc(C(=O)N2CCCC2C(=O)N2CCCC2c2nc3ccncc3[nH]2)cc1 (centres undefined) 0.286%
O=C(c1ccoc1)N1CCN(c2cc(C3CC3)ncn2)CC(O)C1 (centres undefined) 18.2%
Cc1n[nH]c(C)c1CNC(=O)C1CCN(c2cn[nH]c(=O)c2)C1 (centres undefined) 10.8%
COCCC1(NC(=O)C2CC2)CCN(C(=O)c2ccccn2)CC1 5.91%
O=C1CC2(CCN(C(=O)c3ccccn3)C2)Nc2ccccc2N1 (centres undefined) -2.18%
O=C1Cc2c(-c3ccccc3OCc3ccccc3)n[nH]c2CN1Cc1ccccn1 9.35% [at 57.5 µM]
CCCc1ccc2oc(C(=O)N(C)CCC3CCCCO3)c(C)c2c1 (centres undefined) 4.21%
O=C1NCCCc2[nH]c(-c3cnn(-c4ccc(F)cc4)c3)nc21 23%
CCc1nc2c(c(-c3ccc(Cl)cc3)n1)CN(Cc1ccccn1)CC2 102%
CCN1CCC(CC(=O)N2CCC(C3CCN(C(=O)NC)CC3)C2)CC1 (centres undefined) 26.7%
CN(C)S(=O)(=O)N1CCc2nn(C)c(=O)n2CC1 10.1%
CC(=O)c1ccc(NC(=O)N[C@H]2CCN3C(=O)[C@@H](Cc4ccccc4)NC(=O)[C@H]23)cc1 13.7% [at 57.5 µM]
CCn1ccc(C(=O)N2CC(c3nc(CCOCC4CC4)no3)C2)n1 -0.382%
NC(=O)[C@@H](Cc1ccccc1)NC(=O)[C@@H]1C[C@@H](NS(=O)(=O)c2cccs2)CCN1C(=O)CSCC(=O)O 0.756%
COc1cccc(CCC(=O)N2CCC(OCC3CC3)C2)c1 (centres undefined) 22%
CN1C(=O)CC[C@]2(C(=O)NCc3ccco3)CCCC[C@@H]12 73.1%
Cc1cn2nnc(C(=O)N3CCC(C(=O)Nc4cccc(F)c4)CC3)c2c(=O)[nH]1 -2.5%
COc1ccc(CN(C)C2CCCN(CCc3ccccc3)C2)c(OC)c1OC (centres undefined) -2.17%
CC(=O)N1CCC(OCCOc2ccccc2)CC1 -7.31%
CCOc1c(CN(C)C(=O)Cn2cccc(OC)c2=O)cccc1OC 1.77%
Oc1ccccc1CN1CC(CNc2cccnc2)C2(C1)CN(c1ccccc1)C2 (centres undefined) 28.9% [at 57.5 µM]
O=C(CC1CCCC1)N1C[C@@H](CO)[C@@H]2Oc3ccc(Cl)cc3[C@@H]21 7.23%
COC1CCOC2(CCN(C(=O)Cc3ccccc3)CC2)C1 (centres undefined) -13.9%
CCc1ccc(S(=O)(=O)N2c3ccccc3CC2c2nnc(C3CCOCC3)o2)cc1 (centres undefined) 0.344%
CC(C)(C)OC(=O)N1CC(NCc2cccc(F)c2F)C1 40% [at 57.5 µM]
C1=C(c2nc(-c3ccncc3)cc3c2ccn3Cc2cccnc2)CCOC1 17.9% [at 57.5 µM]
COC(=O)N1CCCCC1C(=O)N1CCC2(CC1)c1nc[nH]c1CCN2C (centres undefined) -2.82%
O=C(N1CCCCCC1CN1CCOCC1)C1(c2ccccc2)CC1 (centres undefined) 12.4%
CCC1CN(C(=O)c2ccc(NCc3cnn(CC)c3)nc2)CCN1C(C)C (centres undefined) 1.35%
N#CC1CCN(C(=O)C2CCN(C(=O)c3ccc(-c4cncnc4)cc3)CC2)CC1 -3.71%
CC(C)C(=O)N1CCC(NCCOc2ccccc2Cl)CC1 12.6%
CC(C)N(Cc1nccn1C)C(=O)CC(c1ccccc1)c1ccccc1F (centres undefined) 23%
CCc1ccccc1NC(=O)N1C[C@@H](F)C[C@H]1C(=O)N1CCc2ccccc2C1 0.167%
COCCOCc1nc(C2CCCN2C(=O)Nc2ccc(F)cc2F)no1 (centres undefined) -10%
COc1ccc(NC(=O)[C@@H]2C[C@H](c3ccc(F)cc3)N(Cc3ccccc3Cl)C2)cn1 6.46% [at 57.5 µM]
CN(C)C(=O)N1CCC2(CC1)CC(c1cccc(C(F)(F)F)c1)=NO2 -0.151%
COC1CCOC2(CCN(C(=O)CCc3nc4ccccc4s3)CC2)C1 (centres undefined) 18.8%
Cc1cc(C)n(C2CCN(c3nccc(-c4ccccn4)n3)C2)n1 (centres undefined) 25.4%
CN(C)Cc1nnc(C2CC(NC(=O)Cc3c[nH]c(=O)n(C)c3=O)C2)n1C (centres undefined) -2.57%
O=C(C1CCCN1C(=O)Cc1ccc(F)cc1)N1CCC(N2CCOCC2=O)CC1 (centres undefined) 12.7%
O=C1CCC(C(=O)N2CCSCC2)CN1CCc1cccc(F)c1 (centres undefined) 6.53%
CCN(Cc1ccncc1)C(=O)c1coc(COc2cccc(C(F)(F)F)c2)n1 0.141%
CCOC(=O)[C@H]1C[C@]2(CCCCNC2=O)N(C(=O)c2cccc(OC)c2)[C@H]1c1ccco1 -4.71%
Cc1cn2nc(C(=O)N3CCC(C(=O)NCc4ccccn4)CC3)cc2c(=O)[nH]1 18.9%
Cn1cc(CN2C[C@H](C(=O)Nc3nccs3)C[C@@H]2c2cccc(C(F)(F)F)c2)cn1 4.37% [at 57.5 µM]
COc1ccc(C(=O)N2CCC[C@H]2c2nc(-c3ccccc3)no2)cc1 5.95%
COc1ccc(NC(=O)c2nc3sccn3c2-c2cccc(OC)c2)cc1 27.7%
C[C@@H]1CN(C(=O)CN2CCN(c3ncccn3)CC2)C[C@@]1(O)C1CCC1 14.1%
Cc1nc(C)c(C(=O)N2CCC(Cc3nc(C4CC4)n[nH]3)CC2)s1 18.2%
Cn1cc(CN2CCN(c3ccc(C#N)cn3)CC2)c(-c2ccccc2)n1 12.2%
CCc1cc(=O)n(CC(=O)N2CCN(c3ccccc3OC)CC2)c(-c2ccccc2)n1 -0.786%
COCCN1C[C@@H]2[C@H](c3ccccc31)[C@@H](CO)[C@@H](c1ccccc1)N2C(=O)COC(C)=O 4.01%
Cc1ccc(CNC(=O)N(C)CC2CCOCC2)cc1 -0.782%
COCC(=O)N1CCC(C2CCN(C(=O)c3ccncc3)CC2)C1 (centres undefined) -0.46%
COc1cccc(CCC(=O)N2CCC3(CC2)N=C(c2ccccc2)NO3)c1 16.3%
CCN1c2cc(C(=O)NCc3cccc(OC)c3)ccc2C(=O)N2CCCCCC21 (centres undefined) -1.41%
c1coc(-c2nnc([C@H]3CCN(Cc4c[nH]c5ccccc45)C3)o2)c1 37.1% [at 57.5 µM]
C[C@@H]1CN(C2(C(=O)NCc3n[nH]c4c3CCC4)Cc3ccccc3C2)C[C@H](C)O1 0.0426%
CCOC(=O)C1c2c(OC)ccc3c2C(=CC(C)(C)CO3)CN1C(=O)C1CC1 (centres undefined) 2.76%
Cc1cccc(-c2nc3ccc(C(=O)NC4CCCCCC4)cc3o2)n1 29% [at 57.5 µM]
O=C1CCN(C(=O)[C@@H]2CCCN2C(=O)Nc2ccccc2)CCCCCCN1 -1.52%
CCc1ccc(NC(=O)Cn2nc3n(c2=O)CCCC3)cc1 -0.266%
COCC1CN(C)CC12CCN(Cc1sccc1C)CC2 (centres undefined) -2.49%
Fc1ccccc1-c1noc(NCCc2ccc(Cl)cc2)n1 14.8%
Nc1nc(CCC(=O)N[C@@H]2[C@@H](Cc3ccccc3)[C@H]3OCC[C@@H]23)cs1 -5.81%
O=C([C@H]1C[C@H](Oc2cccnc2)CN1C(=O)c1ccc2ccccc2n1)N1CCOCC1 27%
O=S(=O)(c1cnc[nH]1)N1CCC(c2nc(CCOCC3CC3)no2)C1 (centres undefined) -2.63%
CCc1ccc(CN2CCN(c3ccc(C(N)=O)cn3)CC2)nc1 17.8%
COCC(=O)N(C1CCOCC1)C1CCN(C(=O)c2cccnc2C)CC1 10.8%
CC(C)CCN1CCC(N2CCN(C(=O)c3ccc(Br)o3)CC2)C1=O (centres undefined) 57%
Cc1cc(C(=O)NC2CCCC2)c2c(C3CCNC3)noc2n1 (centres undefined) 1.69%
CCS(=O)(=O)N1CCC2(CCC2OC)CC1 (centres undefined) 27.6%
Cc1cnc(CC2CCN(S(=O)(=O)c3ccc4c(c3)CCC4)CC2)n1CC1CC1 12.7%
CC1CCCCN1Cc1nnc2cc(-c3nc(-c4ccccc4)no3)ccn12 (centres undefined) 11.3%
COc1ccc(CN2CCc3nc(N4CCN(C)CC4)[nH]c(=O)c3CC2)c(OC)c1OC 2.04%
Cn1nc2n(c1=O)CCN(C1CCSCC1)CC2 2.04%
COc1ccccc1CC(=O)Nc1cccn2nc(C(C)C)nc12 4.57%
O=C(C1CCCN([S+](=O)([O-])c2cccc(C(F)(F)F)c2)C1)N1CCC(c2nc3ncccc3[nH]2)C1 (centres undefined) 3.41%
O=C(COc1cccc(-c2nnc3n2CCCC3)c1)NCc1ccccc1 -4.92%
CCNC(=O)c1c(C)oc2c1CN(Cc1ccc(Br)o1)CC2 6.18%
